High-throughput results from PubChem.
TROY NFkB inh = inhibitors of TROY-dependent NF-kB signaling; AID 1347056; actives 0.98% (n = 360,000); inhibition, % at 10 µM; Q293 LMP1-TROYcd NF-kB luciferase reporter, 4 h;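 active = compounds whose plate-normalised and pattern-corrected inhibition of the luciferase reporter signal at the single screening dose is 50% or more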
HIF-2a block = HIF-2a inhibition; 786-0 RCC cells HIF-2a reporter, luciferase luminescence, overnight; inhibition, % at 18.8 µM; actives 0.72% (n = 360,000); AID 624352;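 active = inhibition of the luminescence signal of 40% or more relative to plate controls, in a single-dose primary screen at 18.75 µM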
Peg3 prom inh = inhibitors of Peg3 promoter. HeLa PEG-Prom luciferase reporter, luminescence, overnight. inhibition, % at 20 µM. actives 1.7% (n = 360,000). AID 588405;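 active = inhibition of at least 50% at 20 µM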
TWEAK-Fn14 inh = TWEAK-Fn14 signaling inhibition | actives 2% (n = 360,000) | AID 1159606 | TWEAK-stimulated Fn14 reporter cells, luciferase luminescence, 8 h | inhibition, % at 10 µM; in the data active = inhibition above about 50%
KKLEB tox = CF airway cell cytotoxicity counter-screen | KKLEB CF airway cells viability, ATPlite luminescence, overnight; stronger effect = lower value; cells stimulated with P. aeruginosa culture filtrate | activity change (cytotoxicity), % at 5 µM | actives 0.36% (n = 360,000);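 active = corrected activity change at or below -50% at 5 µM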
CF NFkB block = cystic fibrosis NF-kB activation inhibition; actives 0.86% (n = 360,000); inhibition, % at 5 µM; KKLEB NF-kB-GFP reporter, PAF-induced, GFP fluorescence overnight;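 active = at least 50% inhibition at 5 µM, scaled per plate between neutral and stimulator controls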;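 also: PAF is a Pseudomonas aeruginosa culture filtrate used as stimulus; plate controls were PAF-stimulated DMSO wells for no effect and unstimulated DMSO wells for full effect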
CF NFkB inh conf = CF NF-kB inhibition confirmation, single concentration; shares compounds with CF NFkB block; KKLEB CF airway cells, PAF-induced NF-kB-GFP fluorescence, overnight; inhibition, % at 5 µM; actives 64% (n = 1,300); AID 602472; in the data active = inhibition above about 40%;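 also: stimulus PAF is a Pseudomonas aeruginosa filtrate and not platelet activating factor; plate controls were DMSO wells with stimulus for no effect and unstimulated DMSO wells for full effect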
* marks the source's active call; other numbers are inactive results; x = not tested or not shown. A selection: hits, their analogues and other compounds. The true share with any hit is near 3.9%.

SMILES	TROY NFkB inh	HIF-2a block	Peg3 prom inh	TWEAK-Fn14 inh	KKLEB tox	CF NFkB block	CF NFkB inh conf
Cc1ccnc(NC(=O)c2cc(F)c(F)cc2Cl)n1	7.6	2.6	-0.5	29.4	5.8	-5.8	x
O=S(=O)(c1cccc2nonc12)N1CCN(c2ccc(F)cc2)CC1	19.6	15.5	-1.4	-8.2	-3.6	0.7	x
COc1ccc(Cl)cc1S(=O)(=O)NC(C)C(=O)NCc1ccccn1 (stereo unspecified)	-2.6	11.1	4.2	14.5	1.0	1.9	x
Cc1ccsc1C(=O)OCC(=O)NCCC1=CCCCC1	-51.5	-39.1	-186.5	-18.6	-3.1	-18.6	x
CCCN(CCC)c1ncnc2nc[nH]c12	50.2*	27.6	5.9	62.8*	-0.5	65.7*	79.5*
CCOCC(=O)NC1CCc2cc(OC(=O)COCC)c(OC)c(OC)c2-c2ccc(SC)c(=O)cc21 (stereo unspecified)	22.8	29.5	-15.6	15.8	-28.3	52.0*	83.5*
CCN(CC)Cc1c(O)ccc2c(=O)c(-c3ccccc3Cl)coc12	-10.0	12.4	7.8	-14.9	3.2	19.0	x
Cc1c(C(=O)OCC2CCCO2)[nH]c2c1C(=O)CC(c1ccco1)C2 (stereo unspecified)	5.1	-19.6	-4.4	-18.5	0.9	5.2	x
O=C(N/C(=C\c1ccco1)C(=O)N1CCC(O)CC1)c1ccccc1	6.8	7.9	3.8	16.0	-1.5	-2.7	x
O=C(c1ccccc1)c1ccc2nc(Nc3ccccc3)c3nncn3c2c1	1.0	-11.4	-10.3	-40.1	5.5	-28.9	x
CC1(C)CC(=O)c2sc(NC(=O)CCS(=O)(=O)c3ccccc3)nc2C1	-2.9	-42.4	17.1	22.9	-12.0	68.3*	32.6
O=C(NCCCSc1ccccc1)c1cc(Br)ccc1O	35.2	-8.7	42.3	50.6*	-35.6	54.8*	78.6*
CC1(Cc2cccc(F)c2)C(=O)Nc2ccc(-c3cccnc3)cc21 (stereo unspecified)	40.6	15.1	19.8	78.8*	4.8	72.4*	66.3*
COc1ccc(COc2cc(-c3cccc(OC)c3)nc3ccc(NC(=O)c4cccnc4)cc23)cc1	3.0	16.6	54.0*	-5.6	-17.0	80.4*	91.6*
Cc1ccc(NC(=O)c2nc[nH]c2C(=O)NCCCNC(=O)c2[nH]cnc2C(=O)Nc2ccc(C)cc2)cc1	19.9	1.7	83.8*	7.3	-12.9	52.4*	78.7*
CC(c1ccccc1)N1C(=O)c2ccc(C(=O)Nc3ccc(Br)cc3C(=O)O)cc2C1=O (stereo unspecified)	64.5*	-3.1	9.8	10.2	-4.2	59.7*	44.4*
O=C(c1ccccc1)C1OC1C(=O)c1ccccc1 (stereo unspecified)	-62.8	-55.5	-17.9	69.9*	-12.5	56.1*	53.9*
COC(CN(C(=O)CCl)C(C(=O)NC1CCCCC1)c1ccc(Cl)cc1)OC (stereo unspecified)	1.8	3.9	16.0	-10.2	-0.9	7.6	x
Cc1c(C(=O)OC2CCCC2)[nH]c2c1C(=O)CC(c1ccco1)C2 (stereo unspecified)	16.9	-46.9	-25.9	28.8	-31.1	50.5*	82.3*
COC1(OC)C=CC(=O)C=C1NC(=O)c1ccccc1OC(C)=O	5.2	-1.9	50.3*	63.4*	5.8	66.1*	68.8*
CCCOc1c(Br)cc(C(=O)OCc2cc(=O)n3ccsc3n2)cc1OC	19.9	7.9	13.5	18.0	3.4	57.6*	26.2
CCc1ccccc1NS(=O)(=O)c1cccc2nsnc12	7.3	9.1	26.0	14.2	-2.5	-1.1	x
CC(C)(C)OC(=O)NNC(=O)C12CC3CC(CC(C3)C1)C2	10.9	10.8	0.9	6.7	7.3	-13.9	x
Cc1ccc(N=Cc2cc3c(cc2O)OC(N)=C(C#N)C3c2ccccc2)cc1 (stereo unspecified)	-29.1	35.0	-8.0	3.3	17.6	54.2*	74.3*
CSc1ccc(S(=O)(=O)Nc2c(C)n(C)n(-c3ccccc3)c2=O)cc1	13.2	5.6	5.9	-17.6	13.4	-7.5	x
SMILES	TROY NFkB inh	HIF-2a block	Peg3 prom inh	TWEAK-Fn14 inh	KKLEB tox	CF NFkB block	CF NFkB inh conf
CCc1nc(Cl)c(C#N)c2c1CSC(C)(C)C2	5.3	21.7	4.0	-3.1	-21.1	57.5*	42.1*
COc1cccc(-c2ccc3ncnc(NCc4cccnc4)c3c2)c1	45.4	26.4	28.6	73.8*	-15.8	71.0*	83.4*
O=C(O)CC(C(=O)O)n1nc(-c2ccccc2)cc1-c1ccccc1 (stereo unspecified)	-49.3	-169.0	-137.4	-19.2	6.9	-4.7	x
COc1cc(CNn2cnnc2)ccc1OCC(=O)NC1CCCCC1	-21.7	-1.3	6.2	12.0	4.5	5.5	x
Cc1ccc2nc(SCC(=O)N3CCCC3)[nH]c2c1	-40.1	-143.9	-221.4	24.1	7.9	14.6	x
COc1cccc(NC(=O)CN(C)C(=O)c2cccc(S(=O)(=O)N3CCN(c4ccc(F)cc4)CC3)c2)c1	19.8	-4.8	-16.0	23.9	11.1	-30.5	x
O=C(Cn1c(SCC(=O)N2CCCc3ccccc32)nc2ccccc21)N1CCCC1	3.8	-14.3	4.0	4.2	0.8	3.1	x
COc1ccc(C(=O)NCCS(=O)(=O)NCC2CCCO2)cc1 (stereo unspecified)	-9.0	10.9	-4.2	7.7	-16.8	11.3	x
CC(=O)c1cccc(NC(=O)COC(=O)c2ccc(S(C)(=O)=O)c([N+](=O)[O-])c2)c1	44.8	14.4	8.0	64.1*	-0.9	62.6*	43.2*
Cc1ccc2nc(-c3ccc4c(c3)NC(=O)CO4)cn2c1	6.5	-332.2	-282.3	-10.8	-18.4	-4.1	x
COc1ccc(-c2c([C@H]3[C@H]4C=CC[C@@H](C)[C@@H]4C(=O)N3Cc3ccccc3)ccc3ccccc23)cc1OC	10.2	14.6	-1.8	-12.0	-23.7	62.2*	45.6*
CS(=O)(=O)c1ccc(Cl)c(NC(=O)COC(=O)CNC(=O)c2cccs2)c1	2.9	2.5	14.5	12.3	19.0	-25.3	x
COc1ccc(-c2ccc3[nH]c4c(c3c2)CCN2C(=O)[C@@H]([C@H](C)O)[C@@H](N(C)C(=O)Nc3cc(Cl)cc(Cl)c3)C[C@@H]42)cc1	12.2	-20.8	28.7	38.0	9.9	13.4	x
Cn1cc([N+](=O)[O-])c(C(=O)Nc2ccc(-c3nc4ccccc4o3)cc2)n1	-68.9	-34.6	50.6*	-15.6	-35.9	67.8*	-86.6
CCOc1cc2c(cc1O)C(=NOC)CC1C2CCC2(C)C(O)CCC12 (stereo unspecified)	-28.8	13.9	-2.9	3.6	-16.9	51.5*	75.7*
CN(c1ccccc1)S(=O)(=O)c1cccc(C(=O)Nc2nccs2)c1	10.2	2.6	-0.6	19.7	26.9	6.0	x
CC1(Cc2ccc(Cl)cc2)C(=O)Nc2ccc(-c3cccnc3)cc21 (stereo unspecified)	53.4*	15.9	23.1	83.6*	-29.7	79.3*	91.1*
COc1ccc(CN2C[C@@H](CO)O[C@@H](n3cnc4c(NCCN(C)C)ncnc43)C2)cc1	-13.2	9.1	0.4	-35.2	7.8	7.7	x
c1ccc2c(c1)Nc1ccncc1S2	19.2	25.4	0.1	54.9*	-3.7	52.4*	77.4*
